Several values for one entry are separate records, joined by “and”; a condition that tells them apart may be missing. Equal values may be shown once. Inconclusive results are not listed. Entries that show only a call come without a potency. Activity calls are given as the source filed them. Calls follow the shape of the dose curve; as a rule, active = well fitted cell-killing curve with a large enough effect; inconclusive = small, poorly fitted or top-dose-only effect, or effect the other way; inactive = no such curve, though single readings can be large or run the other way.

Among the data in PubChem BioAssay (NCATS) are Potency values, retold here.
Potency is read from the fitted curve at half-maximal effect.

The assay in a line: Viability qHTS for spleen associated tyrosine kinase inhibitor (SYKi) drug resistant MV4-11 cells (AID 1963824). Also: nearly all actives have a fitted effect of over 35% in size. Particulars: SYKi-resistant MV4-11 viability, CellTiter-Glo, 72 h; series mostly up to 45 µM. In outline: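 SYK inhibitor-resistant MV4-11 AML cells, 500 per well, added to predispensed compounds and incubated 72 hr at 37 C, 5% CO2. Viability measured by CellTiter-Glo luminescence after 10 min at room temperature.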
For orientation: In qHTS, concentration-response curves come from the screen itself.
For the compound `COc1cncc(C#Cc2ccccn2)c1`, the Potency entry is “inactive”.

As to `C1N2CN3CN1CN(C2)C3`, the Potency result is “inactive”. As for `COc1cc(N2CCOCC2)ccc1Nc1ncc(Cl)c(Nc2ccccc2NS(C)(=O)=O)n1`, the Potency was 0.206 µM (active).

In the case of `CCCCCCOC(=O)/N=C(\N)c1ccc(NCc2nc3cc(C(=O)N(CCC(=O)OCC)c4ccccn4)ccc3n2C)cc1`, the Potency was 0.82 µM (active). Take `CCOCc1cc(OC)c(-c2ccc(C[C@H](NC(=O)c3c(F)cccc3F)C(=O)O)cc2)c(OC)c1`: the Potency result is “inactive”.

`COc1cccc(OC)c1-c1ccc(C[C@H](NC(=O)c2c(Cl)cccc2Cl)C(=O)O)cc1`: the Potency entry is “inactive”. As for `C/C(=N\O)[C@@H](C)NCC(C)(C)CN[C@H](C)/C(C)=N/O`, the entry is “inactive”; as for `Cc1cc(NS(=O)(=O)c2ccc(N)cc2)nc(C)n1`, “inactive”; as for `CCNC(=O)C1CC(F)(c2ccc(CN3CCCC3)c(F)c2)C1` (stereo not given), “inactive”. Consider `O=C(O)c1n[nH]c2c1C[C@H]1C[C@@H]21`, for which the Potency result is “inactive”. `CCN(CC)Cc1ccc(C(=O)N(CCc2ccccc2OC)[C@@H]2CCNC2)cc1`: the Potency was 3.17 µM (active). For `O=C(NC1CCN(CC(F)(F)F)CC1)c1ccc(-c2cccc(F)c2)nc1`, the Potency entry was “inactive”. Take `Cc1nc(C#Cc2ccnc(Cl)c2)c(C)n1-c1ccc(F)cc1`: the Potency is 8.2 µM (active). As for `CC(C)c1noc(C2CCN(c3ncnc(Nc4ccc(S(C)(=O)=O)cc4F)c3[N+](=O)[O-])CC2)n1`, the entry is “inactive”; as for `COc1cccc(NC[C@@H](O)Cn2c3ccc(Br)cc3c3cc(Br)ccc32)c1`, 16.4 µM (active); as for `CC(C)(C)C1CCN(C(=O)n2ncc(C(O)(c3ccccc3)c3ccccc3)n2)CC1`, 8.2 µM (active).

Take `C(#Cc1cccc(CN2CCOCC2)c1)CCN1CCCCC1`: the Potency entry is “inactive”.

In the case of `CC(NC(=O)C(O)C(C)C)C(=O)NC1C(=O)N(C)CCc2ccccc21` (stereo not given), the Potency result is “inactive”.

`NC(Cc1c[nH]c2ccccc12)C(=O)NC(CCC(=O)O)C(=O)O` (stereo not given): the Potency result was “inactive”.

In the case of `CN(C)CCCNc1nc(CN2CCN(C(c3ccc(Cl)cc3)c3ccc(Cl)cc3)CC2)nc2ccccc12`, the Potency is 3.26 µM (active). For `O=C1N=C(N2CCOCC2)CN1c1ccc(Cl)cc1`, the Potency entry was “inactive”.

For the compound `N#Cc1cc(F)cc(-c2nc(-c3ccccn3)no2)c1`, the Potency result was “inactive”.

For `CN1CCN(C(=O)CN[C@@H]2C[C@H]2c2ccc(OCc3ccccc3)cc2)CC1`, the Potency is 25.9 µM (active).

With `O=C1NC(=Nc2ccccc2F)S/C1=C\c1ccc(C(=O)O)cc1`, the Potency entry is “inactive”. Turning to `COc1ccc(NC(=O)N2CCc3c2ccc2ccccc32)cc1N1CCN(C)CC1`, the Potency is 8.2 µM (active). Turning to `CCCOc1ccccc1-c1nc2n[nH]nc2c(=O)[nH]1`, the Potency entry was “inactive”. In the case of `CN(C)c1ccc(C2O[C@@H](c3ccccc3)C[C@H](c3ccccc3)O2)cc1` (stereo not given in full), the Potency entry was “inactive”. As for `O=C(COc1ccc(Cl)cc1)NC1CCC(NC(=O)COc2ccc(Cl)cc2)CC1` (stereo not given), the entry is “inactive”; as for `Cc1cn(C[C@H](N)C(=O)O)c(=O)n(Cc2ccsc2C(=O)O)c1=O`, “inactive”. Consider `O=S(=O)(c1ccc(Cl)cc1)N1CCN(c2ccnc3cc(Cl)ccc23)CC1`, for which the Potency is 16.4 µM (active). Take `C[C@@H](NC(=O)C(=O)c1c[nH]c2ccc([N+](=O)[O-])cc12)c1ccccc1`: the Potency was 4.11 µM (active). With `CCNC(=O)Nc1ccc(-c2nc3c(c(N4CCOC[C@@H]4C)n2)CCN(c2ncccn2)C3)cc1`, the Potency is 0.164 µM (active).

`COCCCNCC1COc2ccccc2O1` (stereo not given): the Potency result is “inactive”. For `COC(=O)C(Cc1ccc(OCCn2c(=O)sc3cc(C(=O)c4ccccc4)ccc32)cc1)C(=O)OC`, the Potency was 18.4 µM (active).

`CNC1CN(c2ccc3c(=O)c(C(=O)O)cn(-c4nccs4)c3n2)CC1OC` (stereo not given): the Potency was 0.376 µM (active). For `CNC(=O)Nc1ccc(OC)c(NC(=O)NC(=O)c2cc(F)c(F)cc2Cl)c1`, the Potency result was “inactive”. Regarding `CNS(=O)(=O)c1ccccc1Nc1nc(Nc2ccc(N3CCN(C)CC3)cc2OC)ncc1Br`, the Potency was 0.0326 µM (active). Consider `CC#CC(=O)Nc1ccc2ncnc(Nc3cccc(Br)c3)c2c1`, for which the Potency was 1.46 µM (active) and 580 nM (active). In the case of `CCOC(=O)N1CCC(NCCNC(=O)c2ccccc2C)CC1`, the Potency entry is “inactive”. For `CCC1(O)CC2c3cc(OC)c(OC)cc3CCN2CC1CC(C)C` (stereo not given), the Potency entry is “inactive”.
